Calls of active or inactive are those of the source.
Assays:
[1] = E. coli DRC41 culture turbidity changes, primary screen, E. coli filamentation inducer project, strain DRC41, OD650, 48 h (AID 1152);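 further: E. coli MC1000 strain DRC41 lacking acrAB efflux pump and sulA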; conditions: E. coli DRC41 (acrAB sulA), higher = more signal, called active from +8 up or from −8 down
[2] = small-molecule binders of probe aLefty1, primary screen, biochemical, small-molecule microarray, 635/667 nm fluorescence (AID 1153); conditions: higher = more signal;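 further: score merges spot fluorescence with signal-to-noise ratio from the scanned slide images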
[3] = PSAC antagonists in infected red cells, primary screen, cell-based, P. falciparum Indochina, OD700, 1 h (AID 1154); conditions: P. falciparum Indochina infected RBC osmotic lysis, higher = more signal, called active from +8 up or from −8 down
[4] = PSAC antagonists in infected red cells, primary screen, cell-based, P. falciparum Indochina, OD700, 2 h (AID 1155);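 further: lysis reports solute entry through the parasite surface anion channel PSAC; channel blockers reduce lysis of infected cells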; conditions: P. falciparum Indochina infected erythrocytes, osmotic lysis OD700; higher = more signal, called active from +8 up or from −8 down
[5] = osmotic lysis modulators in infected erythrocytes, primary screen, PSAC antagonist project, cell-based, P. falciparum Indochina, OD700, 3 h (AID 1156); conditions: higher = more signal, called active from +8 up or from −8 down
[6] = PSAC antagonists in infected red cells, primary screen, cell-based, P. falciparum Indochina, OD700, 18 h (AID 1157); conditions: P. falciparum Indochina infected erythrocytes, osmotic lysis OD700, 18 h; higher = more signal, called active from +8 up or from −8 down
[7] = modulators of S6 phosphorylation in cells, primary screen, cell-based, A549, cytoblot, luminescence, serum-stimulated (AID 1158); conditions: A549 phospho-S6 cytoblot, 5 h, higher = more signal;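 further: serum-stimulated A549 lung adenocarcinoma cells; signal is phosphorylated S6 detected by cytoblot immunostaining with HRP secondary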
[8] = target: NADPH oxidase 2 (Homo sapiens) (UniProt P04839); experiment: NOX2-dependent H2O2 signal modulators, primary screen, NOX inhibitor project, cell-based, HEK293-NOX2, PMA-stimulated, Amplex Red fluorescence (AID 1159); conditions: 45 min, higher = more signal, called active from +8 up or from −8 down; further: test concentration not given here
NADPH oxidase 2 (Homo sapiens), sequence (P04839 whole entry, looked up): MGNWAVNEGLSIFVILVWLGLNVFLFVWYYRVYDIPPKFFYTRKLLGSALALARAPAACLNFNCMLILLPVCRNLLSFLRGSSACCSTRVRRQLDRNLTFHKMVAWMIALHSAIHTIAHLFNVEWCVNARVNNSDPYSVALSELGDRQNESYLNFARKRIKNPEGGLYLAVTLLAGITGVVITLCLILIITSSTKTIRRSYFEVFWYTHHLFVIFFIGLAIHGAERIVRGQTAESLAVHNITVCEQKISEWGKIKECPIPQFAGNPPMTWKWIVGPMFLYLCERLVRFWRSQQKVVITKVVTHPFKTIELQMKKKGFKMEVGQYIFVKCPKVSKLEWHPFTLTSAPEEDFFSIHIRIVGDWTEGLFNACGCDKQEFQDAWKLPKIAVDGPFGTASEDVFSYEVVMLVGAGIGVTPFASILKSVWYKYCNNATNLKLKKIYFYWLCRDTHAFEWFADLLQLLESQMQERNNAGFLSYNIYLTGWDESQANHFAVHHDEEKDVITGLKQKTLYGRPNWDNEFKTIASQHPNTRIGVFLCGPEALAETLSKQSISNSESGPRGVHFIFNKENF

[9] = target: NADPH oxidase 4 (Homo sapiens) (UniProt Q9NPH5); experiment: NOX4-dependent H2O2 signal modulators, primary screen, NOX inhibitor project, cell-based, HEK293-NOX4, tetracycline-induced, Amplex Red fluorescence (AID 1160); conditions: 45 min, higher = more signal, called active from +8 up or from −8 down
NADPH oxidase 4 (Homo sapiens), sequence (Q9NPH5 whole entry, looked up): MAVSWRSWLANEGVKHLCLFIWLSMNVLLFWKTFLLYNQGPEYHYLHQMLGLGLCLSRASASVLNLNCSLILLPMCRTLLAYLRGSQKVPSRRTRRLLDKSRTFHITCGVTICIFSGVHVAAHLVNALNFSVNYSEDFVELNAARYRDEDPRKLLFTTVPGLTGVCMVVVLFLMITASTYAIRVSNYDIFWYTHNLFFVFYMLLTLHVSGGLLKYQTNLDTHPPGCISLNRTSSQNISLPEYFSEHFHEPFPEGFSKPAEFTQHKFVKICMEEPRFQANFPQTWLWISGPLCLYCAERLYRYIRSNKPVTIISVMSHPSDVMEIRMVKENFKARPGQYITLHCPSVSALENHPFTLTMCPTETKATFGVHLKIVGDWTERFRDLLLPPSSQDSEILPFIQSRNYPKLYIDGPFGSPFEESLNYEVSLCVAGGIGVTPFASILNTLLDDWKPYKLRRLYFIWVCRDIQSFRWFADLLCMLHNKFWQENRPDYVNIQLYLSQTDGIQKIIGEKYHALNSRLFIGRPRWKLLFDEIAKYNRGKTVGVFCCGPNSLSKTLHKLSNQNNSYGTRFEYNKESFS

[10] = target: NADPH oxidase 5 (Homo sapiens) (UniProt Q96PH1); experiment: NOX5-dependent H2O2 signal modulators, primary screen, NOX inhibitor project, cell-based, HEK293-NOX5, Amplex Red fluorescence (AID 1161); conditions: HEK293-NOX5, ionomycin, 45 min, higher = more signal
NADPH oxidase 5 (Homo sapiens), sequence (Q96PH1 whole entry, looked up): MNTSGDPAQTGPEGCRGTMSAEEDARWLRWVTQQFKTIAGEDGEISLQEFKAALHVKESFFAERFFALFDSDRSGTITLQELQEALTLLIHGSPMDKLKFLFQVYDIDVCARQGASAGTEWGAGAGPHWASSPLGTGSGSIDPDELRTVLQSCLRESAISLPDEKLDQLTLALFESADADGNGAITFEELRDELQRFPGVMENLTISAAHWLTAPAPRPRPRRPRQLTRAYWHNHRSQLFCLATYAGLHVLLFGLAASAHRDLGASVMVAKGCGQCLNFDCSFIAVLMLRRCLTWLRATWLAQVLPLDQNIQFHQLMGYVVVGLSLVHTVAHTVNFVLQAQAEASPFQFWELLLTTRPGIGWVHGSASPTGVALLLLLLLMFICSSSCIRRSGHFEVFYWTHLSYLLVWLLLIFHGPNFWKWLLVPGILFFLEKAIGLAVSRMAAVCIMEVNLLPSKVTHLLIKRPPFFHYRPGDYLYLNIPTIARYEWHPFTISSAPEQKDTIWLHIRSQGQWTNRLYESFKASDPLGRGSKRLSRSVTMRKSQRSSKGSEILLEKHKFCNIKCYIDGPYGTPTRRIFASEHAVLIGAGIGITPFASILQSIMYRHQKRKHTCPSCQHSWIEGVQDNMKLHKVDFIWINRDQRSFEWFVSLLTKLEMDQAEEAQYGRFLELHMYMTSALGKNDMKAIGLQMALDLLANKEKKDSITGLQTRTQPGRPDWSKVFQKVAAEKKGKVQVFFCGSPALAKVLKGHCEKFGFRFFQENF

[11] = A549 cell viability effects, profiling panel, calcein-AM fluorescence, 48 h, basal (AID 1162); conditions: higher = more signal; further: test concentration not given here
[12] = adipocyte viability effects, profiling panel, cell-based, 3T3-L1 adipocytes, calcein-AM fluorescence, 48 h, basal (AID 1163); conditions: 3T3-L1 adipocytes viability, higher = more signal; further: test concentration not given here
[13] = HepG2 cell viability effects, profiling panel, calcein-AM fluorescence, 48 h, basal (AID 1164); conditions: higher = more signal; further: test concentration not given here
[14] = MM1S cell viability effects, profiling panel, calcein-AM fluorescence, 48 h, basal (AID 1165); conditions: higher = more signal;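 further: viability of MM1S multiple myeloma cells under basal unstimulated conditions; test concentration not given here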
[15] = basal RPMI8226 viability, no added stimulus, profiling panel, cell-based, calcein-AM fluorescence, 48 h, PK04 Diversity Set (AID 1166); conditions: RPMI8226 myeloma viability, higher = more signal;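 further: cells grown under basal conditions without added stimulus; test concentration not given here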
[16] = basal HepG2 mitochondrial membrane potential changes, profiling panel, cell-based, JC-1 fluorescence, 24 h, 100 nL compound (AID 1167); conditions: higher = more signal; further: test concentration not given here
[17] = basal 3T3-L1 adipocyte mitochondrial potential changes, profiling panel, cell-based, JC-1 fluorescence, 3T3-L1 adipocytes, 24 h, 100 nL compound (AID 1168); conditions: JC-1 mitochondrial fluorescence, higher = more signal, called active from +8 up or from −8 down; further: test concentration not given here
[18] = basal RPMI8226 mitochondrial membrane potential changes, profiling panel, cell-based, JC-1 fluorescence, 24 h, 100 nL compound (AID 1169); conditions: RPMI8226 myeloma, JC-1 mitochondrial potential fluorescence, higher = more signal; further: test concentration not given here
[19] = basal MM1S mitochondrial membrane potential changes, profiling panel, cell-based, JC-1 fluorescence, 24 h, 100 nL compound (AID 1170); conditions: higher = more signal; further: test concentration not given here
[20] = A549 lung cancer cell viability effects, profiling panel, resazurin fluorescence, 24 h, PK04 Diversity Set (AID 1171); conditions: higher = more signal, called active from +8 up or from −8 down; further: test concentration not given here

Row | SMILES | z-score [1] | composite z-score [2] | z-score [3] | z-score [4] | z-score [5] | z-score [6] | z-score [7] | z-score [8] | z-score [9] | z-score [10] | z-score [11] | z-score [12] | z-score [13] | z-score [14] | z-score [15] | z-score [16] | z-score [17] | z-score [18] | z-score [19] | z-score [20]
1 | CC(C)[Si](C#Cc1ccccc1)(O[C@H](c1ccccc1)c1cn(Cc2ccccc2)nn1)C(C)C | 1.57 (inactive) | -0.275 | 1.66 (inactive) | 1.53 (inactive) | -1.39 (inactive) | 0.554 (inactive) | 0.0866 | 0.789 (inactive) | -1.18 (inactive) | -2.98 | -1.6 | -0.433 | -2.13 | -1.8 | -2.46 | -1.19 | 0.24 (inactive) | -0.425 | -0.0328 | -0.486 (inactive)
2 | COC(=O)[C@@]1(Cc2ccc(F)cc2)[C@H]2c3cc(C(=O)N4CCCC4)n(CCc4c[nH]c5cc(F)ccc45)c3C[C@H]2CN1C(=O)c1ccccc1 | -1.22 (inactive) | 0.429 | 1.76 (inactive) | 0.456 (inactive) | 1.86 (inactive) | 0.984 (inactive) | 0.593 | 0.361 (inactive) | 1.9 (inactive) | 2.01 | -0.767 | -0.0351 | 0.194 | -0.234 | -1.37 | 2.18 | -1.2 (inactive) | -0.449 | -1.21 | 0.339 (inactive)
3 | COC(=O)c1c2oc(c1C(=O)OC)C(=O)N[C@H](Cc1ccccc1)Cn1cc(nn1)C1(CCCCC1)NC(=O)N[C@H](CO)CC2 | 2.53 (inactive) | -0.104 | 0.96 (inactive) | 0.166 (inactive) | 0.789 (inactive) | 0.286 (inactive) | 0.274 | -0.0295 (inactive) | 1.77 (inactive) | 0.431 | 0.78 | 0.705 | 0.286 | 0.977 | 0.943 | 0.381 | 0.621 (inactive) | -0.662 | -1.2 | -0.547 (inactive)
4 | CCCCCN1CC=CC23O[C@@H]4/C=C\CCCOC(=O)C4[C@H]2C(=O)N(CCCCCO)[C@@H]3C1=O (stereo not given in full) | 1.83 (inactive) | -0.255 | 0.46 (inactive) | -0.618 (inactive) | -1.29 (inactive) | -1.27 (inactive) | -0.0754 | 0.834 (inactive) | 0.0699 (inactive) | 1.41 | 0.386 | 1.96 | -0.216 | 0.281 | 1.13 | -0.116 | 1.24 (inactive) | -0.21 | -0.235 | 0.844 (inactive)
5 | C=CCNC(=O)[C@H]1[C@@H]2C(=O)O[C@@H](c3ccccc3)[C@@H](c3ccccc3)N2[C@@H](c2ccc(O)cc2)[C@]12C(=O)Nc1ccccc12 | 1.58 (inactive) | -0.191 | 2.59 (inactive) | 0.301 (inactive) | -0.458 (inactive) | 0.393 (inactive) | 0.288 | 0.0548 (inactive) | -0.789 (inactive) | 1.04 | 1.94 | 0.816 | 1.51 | -0.0148 | -0.836 | -0.948 | -0.586 (inactive) | 0.105 | 0.24 | 0.552 (inactive)
6 | CCCN1C(=O)[C@@]2(c3ccc([N+](=O)[O-])cc3)CC(=O)N(C3CCCCC3)[C@@H]2c2ccc(CO)cc21 | -1.45 (inactive) | -0.5 | -0.0987 (inactive) | 0.636 (inactive) | -0.203 (inactive) | 0.0577 (inactive) | -0.504 | -0.955 (inactive) | -0.281 (inactive) | -0.19 | -0.522 | -0.952 | -0.574 | -0.679 | -0.173 | -1.19 | -0.626 (inactive) | -0.696 | -0.868 | -0.291 (inactive)
7 | CCCC[C@@H](O)C1=C(C)Cn2c(=O)n(-c3ccccc3)c(=O)n2[C@H]1CO | 3.02 (inactive) | -0.414 | -0.262 (inactive) | -0.957 (inactive) | -0.0398 (inactive) | -2.37 (inactive) | 0.916 | -0.943 (inactive) | 0.216 (inactive) | 0.616 | 1.38 | 0.345 | 0.108 | 0.548 | 0.617 | 0.372 | 0.276 (inactive) | -0.347 | -0.804 | -1.16 (inactive)
8 | CC(C)c1ccc(NN2C(C(O)c3ccccc3)C=CC3C(=O)N(c4ccccc4)C(=O)C32)cc1 (stereo not given) | 0.2 (inactive) | 0.395 | 4.51 (inactive) | 1.97 (inactive) | 0.506 (inactive) | 1.42 (inactive) | -0.396 | -0.365 (inactive) | -2.49 (inactive) | -2.48 | 1.53 | -1.6 | 1.22 | -0.168 | 0.159 | -1.13 | 0.821 (inactive) | -0.197 | -0.906 | 0.235 (inactive)
9 | COc1ccc([Si](C)(C)[C@@H]2[C@@H](CC(=O)N3CCC[C@H]3CO)O[C@]3(C(=O)N(Cc4cccc(N5C(=O)c6cccc7cccc5c67)c4)c4ccccc43)[C@H]2C)cc1 | 1.63 (inactive) | 0.19 | 3.97 (inactive) | -0.263 (inactive) | -0.16 (inactive) | -1.24 (inactive) | 0.851 | 2.72 (inactive) | 1.31 (inactive) | 2.84 | -1.07 | 1.29 | -3.23 | -2.44 | -4.33 | -0.907 | 0.522 (inactive) | -1.05 | -1.01 | -1.53 (inactive)
